Screening data as filed in PubChem.
Shown are actives, neighbours in structure and some others; about 0.5% of the full set was active somewhere.
E coli growth-1: counter-screen for AddAB inhibitors: E. coli growth inhibition. E. coli V3065 growth, OD600 absorbance, 18 h. inhibition, % at 11.9 µM. hit rate 0.27% among 330,000. AID 449728;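 active = inhibition above the campaign's mean inhibition across all tested compounds plus 3 SD, cut at about 9.9% in these data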;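 note: uninfected addAB+ strain grown without phage in ampicillin broth; 0% = DMSO wells and 100% = ciprofloxacin 0.95 µg/ml wells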
E coli growth-2: inhibitors of Escherichia coli growth. OD600, 23 h; active compounds read low. OD600 absorbance (concentration not given with the values). hit rate 0.21% among 330,000;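 active = OD600 absorbance below the run mean of sample wells minus 3.6 SD, in any replicate, cut at about 0.56 in these data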
phage Ecoli inh: E. coli growth loss with phage present | inhibition, % at 11.9 µM | AID 651602 | hit rate 0.26% among 360,000 | growth absorbance; in the data active = inhibition above about 11%
AddAB inh: less growth of phage-infected E. coli with AddAB; hit rate 0.29% among 330,000; inhibition, % at 11.9 µM; AID 435030; E. coli expressing H. pylori AddAB, absorbance growth; in the data active = inhibition above about 12%;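 note: 0% = vehicle wells of infected cells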
Tat export inh: E. coli Tat transport inhibition; E. coli MC4100 TorA-mCherry Tat export, fluorescence; inhibition, % at 10 µM; hit rate 0.036% among 340,000;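 active = mean replicate inhibition at least 50% and at least half of replicates individually reaching 50%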;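 note: exported cargo escapes ClpAP degradation while cytoplasmic cargo is degraded and loses fluorescence; 0% = median of neutral control wells and 100% = median of NaSCN control wells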
* = called active by the depositor.

Screening COc1ccc(-n2c(Cc3cccn3C)nnc2SCC(=O)Nc2ccc(C(C)=O)cc2)cc1 returned E coli growth-1 -1, E coli growth-2 0.73, phage Ecoli inh 0, AddAB inh 0 and Tat export inh 56*.
`CCCCCCOC(=O)C[N+](C)(C)CCOC1CC2CCC1(C)C2(C)C` (centres undefined) gave E coli growth-1 4, E coli growth-2 0.68, phage Ecoli inh 1, AddAB inh 1 and Tat export inh 0.
For NC(=NOC(=O)Nc1ccccc1)c1ncc([N+](=O)[O-])s1 the results were E coli growth-2 0.65.
`CCCCCCCCCCCCN1[C@@H](CC(=O)O)c2cc(C(F)(F)F)ccc2S1(=O)=O` gave E coli growth-1 0, phage Ecoli inh 5, AddAB inh 2 and Tat export inh 52*.
`O=C(Cc1ccccc1)NNC(=S)NC(=O)c1cccs1` gave E coli growth-1 -8, E coli growth-2 0.45*, phage Ecoli inh -4 and AddAB inh -6.
For c1cncc(CNc2ccc3c(c2)OCO3)c1 the results were E coli growth-1 0, E coli growth-2 0.69, phage Ecoli inh 0, AddAB inh 3 and Tat export inh -12.
COCCNc1nnc(Cc2ccc(OC)c(OC)c2)c(=O)[nH]1 was read as E coli growth-1 0, E coli growth-2 0.63, phage Ecoli inh 0, AddAB inh -2 and Tat export inh 3.
Screening O=C(O)c1cccc(NC(=S)NC(NC(=O)c2ccco2)C(Cl)(Cl)Cl)c1 (centres undefined) returned E coli growth-1 -1, E coli growth-2 0.69, phage Ecoli inh -1, AddAB inh 1 and Tat export inh -1.
For CCCC(=O)O[C@]1(C(=O)CO)CCC2C3CCC4=CC(=O)CC[C@]4(C)C3C(O)C[C@@]21C (some centres undefined) the results were E coli growth-2 0.68.
Screening CCC(=O)OCC(=O)C1(OC(=O)CC)C(C)CC2C3C(Cl)CC4=CC(=O)C=C[C@]4(C)C3C(O)C[C@@]21C (some centres undefined) returned E coli growth-2 0.71.
`CC(=O)N1N=C(c2ccccc2)OC1c1ccc([N+](=O)[O-])s1` (centres undefined) gave E coli growth-1 1, E coli growth-2 0.51*, AddAB inh -2 and Tat export inh -2.
Screening S=C1SCN(Cc2ccccn2)CN1Cc1ccco1 returned E coli growth-1 0, E coli growth-2 0.52*, phage Ecoli inh 0, AddAB inh 1 and Tat export inh -6.
`O=C(Nc1cccc(Cl)c1)Nc1ccc2c(c1)OCO2` gave E coli growth-1 6, E coli growth-2 0.53*, phage Ecoli inh 7, AddAB inh 5 and Tat export inh 5.
Screening O=S(=O)(N(Cc1ccccc1)C(CO)Cc1ccccc1)N(Cc1ccccc1)C(CO)Cc1ccccc1 (centres undefined) returned E coli growth-2 0.69.
O=C(Nc1cccc([N+](=O)[O-])c1)c1cccc(C(=O)Nc2cccc([N+](=O)[O-])c2)c1 was read as E coli growth-1 -3, phage Ecoli inh 2, AddAB inh -2 and Tat export inh -4.
Screening CCn1cc(C(=O)NCc2cccc(C(F)(F)F)c2)c(=O)c2ccc(C)nc21 returned E coli growth-1 1, E coli growth-2 0.46*, phage Ecoli inh -1, AddAB inh 3 and Tat export inh -10.
`O=[N+]([O-])c1ccc(-c2cccnc2)cc1` gave E coli growth-2 0.53*, phage Ecoli inh 4 and Tat export inh -8.
Screening Cc1nc(C)c(C(=O)Nc2cccc(Cl)c2)o1 returned E coli growth-1 -2, E coli growth-2 0.65, phage Ecoli inh 2, AddAB inh 1 and Tat export inh 9.
`COC1=C(C)C(=O)C2=C(C1=O)C1C3CC4=C(C(=O)C(OC)=C(C)C4=O)C(CNC(=O)C(C)=O)N3C(C#N)C(C2)N1C` (centres undefined) gave phage Ecoli inh 15* and Tat export inh -9.
For O=C(C=Cc1ccccc1O)c1ccccc1O the results were E coli growth-2 0.57, phage Ecoli inh 2 and Tat export inh -4.
O=C(/C=C/c1ccc(F)cc1)NC(=S)NNC(=O)c1cnccn1 was read as E coli growth-1 0, E coli growth-2 0.66, phage Ecoli inh 4, AddAB inh 4 and Tat export inh -6.
For NS(=O)(=O)c1ccc(N=Nc2ccc(O)c3ncccc23)cc1 the results were E coli growth-1 4, E coli growth-2 0.7, phage Ecoli inh 1, AddAB inh 6 and Tat export inh -2.
Screening CCCC(=O)NC(c1cccs1)c1cc([N+](=O)[O-])c2cccnc2c1O (centres undefined) returned E coli growth-1 -1, E coli growth-2 0.66, phage Ecoli inh 3, AddAB inh 5 and Tat export inh -7.
For O=[N+]([O-])c1cccc(-c2ccc(/C=N/NC(=S)Nc3ccccc3)o2)c1 the results were E coli growth-1 10*, phage Ecoli inh 1, AddAB inh 9 and Tat export inh -4.
`O=C(Nc1cccnc1)Nc1ccc(F)c(Cl)c1` gave E coli growth-1 0, E coli growth-2 0.54*, phage Ecoli inh 7, AddAB inh 2 and Tat export inh -9.
For COc1ccc(C=NNc2cc(C)nc3ccccc23)cc1 the results were E coli growth-2 0.49*.
For CCN1C(=O)C2C(c3ccc(C)cc3)N3C(=O)N(c4cccc(C)c4)C(=O)[C@@]3(Cc3ccccc3)C2C1=O (some centres undefined) the results were E coli growth-2 0.68.
Screening O=C(CNC(=S)N(CCCN1CCOCC1)Cc1cccs1)N1CCCC1 returned E coli growth-1 1, E coli growth-2 0.54*, phage Ecoli inh 2, AddAB inh 1 and Tat export inh -4.
`O=C1CSC(=S)N1/N=C/c1ccc2c(c1)OCCO2` gave E coli growth-1 9.9*, phage Ecoli inh 1, AddAB inh 5 and Tat export inh 7.
For CN(C)C(=O)c1cc(C(=O)c2ccc(Cl)cc2Cl)c[nH]1 the results were E coli growth-1 2, E coli growth-2 0.68, phage Ecoli inh 2, AddAB inh 4 and Tat export inh 0.
Screening NC(N)=N/N=C/c1ccc(OCc2ccc(Cl)cc2)cc1 returned E coli growth-1 2, phage Ecoli inh 3, AddAB inh 2 and Tat export inh 3.
Screening C=CCNC(=S)NN=C(C)c1ccccn1 returned E coli growth-2 0.53*.
Cc1ccc(C(C[N+](=O)[O-])c2c(-c3ccccc3O)[nH][nH]c2=O)cc1 (centres undefined) was read as E coli growth-1 0, E coli growth-2 0.52*, phage Ecoli inh 5, AddAB inh 8 and Tat export inh -30.
For O=C(NNC(=S)NC(=O)c1ccccc1)c1ccc([N+](=O)[O-])cc1 the results were E coli growth-1 -2, E coli growth-2 0.6, phage Ecoli inh -9, AddAB inh -3 and Tat export inh -2.
`O=C(O)c1ccccc1C(=O)Nc1ccc(S(=O)(=O)Nc2nccs2)cc1` gave E coli growth-1 11*, E coli growth-2 0.62, phage Ecoli inh 8, AddAB inh 10 and Tat export inh -8.
`CCCc1cc(=O)n2[nH]cc(-c3ccc(Cl)cc3)c2n1` gave E coli growth-2 0.35*, phage Ecoli inh -5 and Tat export inh -3.
`O=C(Nc1ccc(Cc2ccncc2)cc1)c1cccc([N+](=O)[O-])c1` gave E coli growth-1 2, E coli growth-2 0.67, phage Ecoli inh 3, AddAB inh 2 and Tat export inh 5.
For CN(C)CC(=O)c1c(N)n(Cc2ccccc2)c(=O)n(C)c1=O the results were E coli growth-1 0, E coli growth-2 0.54*, phage Ecoli inh -2, AddAB inh 5 and Tat export inh -2.
Screening COc1cc(/C=C/C(=O)/C=C(O)/C=C/c2ccc(O)c(OC)c2)ccc1O returned E coli growth-1 10*, phage Ecoli inh 9, AddAB inh 11 and Tat export inh -5.
